In PubChem BioAssay (EPA / NIEHS) one finds outcome and AC50 data, which are given here for 28 molecules.

Molecules are shown by their SMILES. Where “and” joins values, the source holds several entries; their conditions need not be identical. Identical values can stand only once. Some structures have more than one record in an assay (separate samples or runs), and their calls can disagree. Calls of active or inactive are those of the source. How the source made its calls: active means hit-call score of the fitted dose curve at least 0.9, where 1 is the maximum; inactive means score below 0.9.

In assay [1] the target is Transcription factor E2F1 (Homo sapiens) (UniProt Q01094). Nature of the assay: ATG_E2F_CIS: Attagene CIS-FACTORIAL HepG2 Assay for human E2F Transcription Factor 1 (AID 2282935). The conditions noted are these: HepG2 Attagene cis-reporter, E2F reporter RNA transcripts; actives raise or lower the signal. The method, boiled down: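 Cis-element reporter mRNA induction in transiently transfected HepG2, 24 h exposure. Activity fitted in both directions relative to DMSO negative control.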
Sequence of Transcription factor E2F1 (Homo sapiens) (Q01094 whole entry, looked up): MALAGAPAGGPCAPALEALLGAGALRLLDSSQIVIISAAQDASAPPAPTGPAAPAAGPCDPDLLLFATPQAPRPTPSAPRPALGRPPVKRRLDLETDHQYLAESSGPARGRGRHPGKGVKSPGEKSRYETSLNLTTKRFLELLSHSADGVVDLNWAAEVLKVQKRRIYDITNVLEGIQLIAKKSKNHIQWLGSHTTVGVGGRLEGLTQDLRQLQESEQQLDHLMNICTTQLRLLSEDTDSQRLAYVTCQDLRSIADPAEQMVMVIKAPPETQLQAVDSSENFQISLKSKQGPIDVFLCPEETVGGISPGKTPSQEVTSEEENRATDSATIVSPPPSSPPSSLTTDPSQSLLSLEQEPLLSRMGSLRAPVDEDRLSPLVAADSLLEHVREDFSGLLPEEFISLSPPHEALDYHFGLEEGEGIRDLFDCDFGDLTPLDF

Assay [2] is described as follows: ATG_M_61_CIS: Attagene CIS-FACTORIAL HepG2 Assay for M61 Transcription Factor (Internal Marker) (AID 2282937). The conditions noted are these: HepG2 Attagene CIS-FACTORIAL M61 internal marker reporter; actives raise or lower the signal. Put shortly: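 Readout: fluorescent reporter mRNA fragments resolved by capillary electrophoresis after RT-PCR. Transiently transfected human HepG2 cells carried MRTU constructs reporting endogenous TF activity; 24 h chemical exposure; gain or loss of signal fitted relative to DMSO.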

Assay [3] is described as follows: ATG_EGR_CIS: Attagene CIS-FACTORIAL HepG2 Assay for human Early Growth Response 1 (EGR1) (AID 2282938). The conditions noted are these: HepG2 Attagene CIS-FACTORIAL EGR reporter mRNA; actives raise or lower the signal. Put shortly: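 Read-out: fluorescent reporter-mRNA fragments resolved by capillary electrophoresis after RT-PCR, 24 h post-dose in transiently transfected HepG2. Endogenous transcription-factor activity reported via cis-element-regulated reporter units; gain or loss fitted relative to DMSO.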

Assay [4] in a line: ATG_M_19_CIS: Attagene CIS-FACTORIAL HepG2 Assay for M19 Transcription Factor (Internal Marker) (AID 2282939). The conditions noted are these: HepG2 Attagene CIS-FACTORIAL M19 internal marker reporter; actives raise or lower the signal. The method, boiled down: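 HepG2 cells transiently transfected with cis-regulated multiple reporter transcription units were dosed for 24 h; reporter mRNA was quantified by RT-PCR, 6-FAM primer-extension labelling, HpaI digestion and capillary electrophoresis, with bidirectional fitting against DMSO baseline.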

Assay [5] in a line: ATG_ERE_CIS: Attagene CIS-FACTORIAL HepG2 Assay for Estrogen Response Element (ERE) (AID 2282940). The conditions noted are these: HepG2 ERE cis-reporter, Attagene RNA transcript; actives raise or lower the signal. The method, boiled down: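 HepG2 cells transiently transfected with cis-promoter-driven multiplexed reporter transcription units report endogenous TF activity. After 24 h compound exposure, reporter mRNA is quantified by RT-PCR with capillary electrophoresis fluorescence; bidirectional fitting versus DMSO baseline.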

Assay [6] can be described thus: ATG_Ets_CIS: Attagene CIS-FACTORIAL HepG2 Assay for human Erythroblast Transformation Specific (ETS) (AID 2282941). The conditions noted are these: HepG2 ETS cis-reporter transcription, actives raise or lower the signal. The method, boiled down:
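HepG2 cells transiently transfected with cis-promoter reporter transcription units were dosed for 24 h; reporter mRNA was measured by RT-PCR, 6-FAM primer extension, HpaI digestion and capillary electrophoresis, with bidirectional fitting against DMSO baseline.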

Assay [7] addresses Hepatocyte nuclear factor 3-beta (Homo sapiens) (UniProt Q9Y261). Briefly: ATG_FoxA2_CIS: Attagene CIS-FACTORIAL HepG2 Assay for human Forkhead box A2 (FOXA2) (AID 2282942). The conditions noted are these: HepG2 cis-reporter transcription factor activity, 24 h; actives raise or lower the signal. The method, boiled down: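 Readout: fluorescent reporter transcripts resolved by capillary electrophoresis after RT-PCR. Transiently transfected HepG2, 24 h compound exposure, endogenous TF activity at cis promoter elements. Gain or loss of signal fitted relative to DMSO.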

Assay [8] can be described thus: ATG_FoxO_CIS: Attagene CIS-FACTORIAL HepG2 Assay for human Forkhead box O (FoxO) (AID 2282943). The conditions noted are these: HepG2 Attagene cis-reporter, FoxO element, mRNA; actives raise or lower the signal. The method, boiled down: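 Human hepatoma HepG2 cells carry transiently introduced reporter transcription units controlled by cis promoter elements. Chemical treatment lasted 24 h, and mRNA signal was compared with DMSO.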

Assay [9] is described as follows: ATG_GATA_CIS: Attagene CIS-FACTORIAL HepG2 Assay for human GATA Binding Protein (AID 2282944). The conditions noted are these: HepG2 GATA cis-element reporter, Attagene multiplex mRNA; actives raise or lower the signal. Put shortly: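 HepG2 cells transiently transfected with multiplexed cis-element reporter units reflecting endogenous transcription factor activity; reporter mRNA measured after 24 h dosing by RT-PCR, 6-FAM labeling, HpaI digestion and capillary electrophoresis. Bidirectional fitting versus DMSO baseline.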

Assay [10] is described as follows: ATG_E_Box_CIS: Attagene CIS-FACTORIAL HepG2 Assay for human Enhancer Box (E-box) (AID 2282936). The conditions noted are these: HepG2 E-box cis-reporter transcription, actives raise or lower the signal. The method, boiled down: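 Cells: HepG2 (human liver), transient MRTU transfection. Exposure 24 h. RNA → oligo(dT) RT → PCR → 6-FAM label → HpaI → CE. Activity fitted both directions relative to DMSO.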

Sequence of Hepatocyte nuclear factor 3-beta (Homo sapiens) (Q9Y261 whole entry, looked up): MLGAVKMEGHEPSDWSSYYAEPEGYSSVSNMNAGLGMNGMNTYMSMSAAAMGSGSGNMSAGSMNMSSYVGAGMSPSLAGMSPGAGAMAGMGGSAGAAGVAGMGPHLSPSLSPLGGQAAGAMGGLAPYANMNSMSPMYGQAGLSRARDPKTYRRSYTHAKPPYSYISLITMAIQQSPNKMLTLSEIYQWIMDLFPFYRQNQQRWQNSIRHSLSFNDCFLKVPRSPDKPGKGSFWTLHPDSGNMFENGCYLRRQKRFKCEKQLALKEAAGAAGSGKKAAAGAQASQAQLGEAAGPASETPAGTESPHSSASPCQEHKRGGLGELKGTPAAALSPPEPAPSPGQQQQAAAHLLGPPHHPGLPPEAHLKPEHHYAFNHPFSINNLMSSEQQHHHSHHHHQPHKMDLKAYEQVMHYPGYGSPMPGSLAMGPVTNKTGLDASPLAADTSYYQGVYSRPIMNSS

As to `CCO[Si](CC)(OCC)OCC`, the call in assay [1], in assay [2], in assay [3], in [4], in assay [5] and in assay [6] was inactive. In addition, the outcome in [7], in assay [8] and in [9] was inactive.
`CCCCCC1C(=O)CCC1CC(=O)OC` (centres undefined): the molecule was classed as inactive in assay [1], in assay [10], in assay [2], in assay [3], in [4] and in assay [5]. Moreover, the molecule was classed as inactive in assay [7], in assay [8] and in assay [9].
By AC50 is commonly meant the midpoint of the concentration-response curve, whichever way the signal moves. For the molecule `CCCCCCOc1ccc(O)cc1`, the outcome in [1], in assay [10], in assay [2], in [3], in [4] and in assay [7] was inactive. In addition, the outcome in assay [8] and in assay [9] was inactive. For the same molecule, the AC50 in assay [5] is 2.79 µM (active).
On to `CC/C(=C(\c1ccccc1)c1ccc(OCCN(C)C)cc1)c1ccccc1`, for which the molecule was called inactive in assay [1], in assay [10], in [2], in assay [3], in assay [4] and in [6]. Moreover, the molecule was called inactive in [8] and in assay [9].
Consider `N#CCCNCCC#N`, for which the molecule was called inactive in [1], in assay [10], in [2], in assay [3], in assay [4] and in assay [5]. For the same molecule, the result in assay [8] and in [9] was inactive.
With `OC[C@@H](O)[C@H](O)[C@@H](O)[C@@H](O)CO`, the call in assay [1], in assay [10], in assay [2], in assay [3], in [4] and in assay [7] was inactive. Besides, the molecule was classed as inactive in assay [8] and in assay [9]. For the same molecule, in assay [5], the AC50 was 30.1 µM (active).
For the molecule `COc1ccccc1NC(=O)CC(C)=O`, the result in [1], in assay [10], in assay [2], in assay [3], in [4] and in assay [5] was inactive. Also, the call in [7], in assay [8] and in assay [9] was inactive.
`O=C(c1ccc(OCCN2CCCCC2)cc1)c1c(-c2ccc(O)cc2)sc2cc(O)ccc12`: the outcome in assay [1], in [2], in assay [3], in [4], in assay [6] and in assay [7] was inactive. Moreover, the result in assay [8] and in assay [9] was inactive. Also, the concentration at half-maximal activity (AC50) in assay [3] was 11.1 µM (active) and 12.6 µM (active) and 7.51 µM (active); in [4], 11.3 µM (active) and 11.1 µM (active); in assay [6], 13.6 µM (active) and 17 µM (active).
In the case of `CC(=O)C1=C(C)[C@@H]2C[C@@]3(C1)[C@H](C)CC[C@H]3C2(C)C`, the AC50 in [1] was 139 µM (active); in assay [2] it was 75.3 µM (active); in [4], 100 µM (active); in assay [5] it was 68.1 µM (active). Further, the outcome in assay [10], in assay [3], in [7], in [8] and in [9] was inactive.
With `CC(=O)OC(C)(C)C`, the call in assay [1], in [10], in [2], in assay [3], in assay [4] and in assay [5] was inactive. Also, the outcome in assay [6], in assay [8] and in assay [9] was inactive.
On to `C[N+](C)(C)CCO`, for which the outcome in [1], in [10], in assay [2], in assay [3], in assay [4] and in assay [5] was inactive. Further, the molecule was called inactive in [7], in [8] and in assay [9].
Regarding `CCCCCCCCCCO[C@@H]1O[C@H](CO)[C@@H](O)[C@H](O)[C@H]1O`, the molecule was classed as inactive in assay [1], in assay [10], in assay [2], in assay [3], in assay [4] and in assay [5]. Further, the molecule was classed as inactive in assay [7], in [8] and in [9].
In the case of `CC/C=C\CCOC(=O)C(C)C`, the outcome in [1], in assay [10], in assay [2], in assay [3], in assay [4] and in assay [5] was inactive. The molecule was called inactive in assay [7], in assay [8] and in assay [9].
On to `c1ccc2scnc2c1`, for which the molecule was called inactive in assay [1], in assay [10], in [2], in assay [3], in [4] and in assay [5]. In addition, the outcome in assay [7], in assay [8] and in assay [9] was inactive.
For the molecule `CC(O)COCC(C)O` (centres undefined), the molecule was classed as inactive in assay [1], in assay [10], in assay [2], in [3], in assay [4] and in assay [5]. Further, the outcome in assay [8] and in assay [9] was inactive.
Turning to `Cc1cc(O)c(C)c(C)c1O`, the outcome in assay [1], in assay [2], in [3], in assay [4], in assay [5] and in assay [7] was inactive. For the same molecule, the outcome in assay [8] and in assay [9] was inactive. Besides, the half-maximal activity concentration (AC50) in assay [10] was 37.6 µM (active).
Turning to `CCCCCCCCCCCCN1CCOCC1`, the molecule was classed as inactive in assay [1], in [10], in assay [2], in [3], in [4] and in assay [5]. The outcome in assay [8] and in assay [9] was inactive.
Consider `CC/C=C\CCCCO`, for which the call in assay [1], in assay [10], in assay [2], in assay [3], in assay [4] and in [5] was inactive. Also, the outcome in [7], in assay [8] and in assay [9] was inactive.
On to `CCCCCCCC(=O)N(C)C`, for which the molecule was called inactive in assay [1], in assay [10], in [2], in assay [3], in [4] and in assay [5]. Besides, the result in assay [7], in assay [8] and in assay [9] was inactive.
With `CCC(C)(C)C1CCC(OC)CC1` (centres undefined), the call in [1], in assay [10], in [2], in assay [3], in assay [4] and in [5] was inactive. Further, the molecule was called inactive in [8] and in assay [9].
For the molecule `C[C@]12CC[C@@H]3c4ccc(O)cc4CC[C@H]3[C@@H]1CC[C@@H]2O`, the molecule was classed as inactive in assay [1], in assay [10], in [2], in assay [3], in assay [4] and in assay [7]. The molecule was called inactive in [8] and in assay [9].
Take `C=CC(=O)OCCCCCC`: the molecule was classed as inactive in assay [1], in assay [10], in assay [2], in assay [3], in assay [4] and in assay [6]. Also, the result in assay [7], in assay [8] and in [9] was inactive.
As for `CNC(=C[N+](=O)[O-])NCCSCc1ccc(CN(C)C)o1`, the molecule was called inactive in assay [1], in assay [10], in assay [2], in [3], in assay [4] and in assay [5]. The outcome in [7], in [8] and in assay [9] was inactive.
Turning to `OCC=Cc1ccccc1`, the outcome in [1], in assay [10], in assay [2], in [3], in [4] and in assay [6] was inactive. Also, the molecule was classed as inactive in assay [7], in assay [8] and in assay [9].
As to `CC(C)(O)CCc1ccccc1`, the molecule was classed as inactive in assay [1], in assay [10], in [2], in [3], in assay [4] and in [5]. In addition, the outcome in [7], in [8] and in assay [9] was inactive.
In the case of `CC(=N[Si](C)(C)C)O[Si](C)(C)C`, the outcome in assay [1], in assay [2], in [3], in assay [4], in assay [5] and in [8] was inactive. Moreover, the call in assay [9] was inactive.
For the molecule `COc1ccccc1O`, the molecule was called inactive in assay [1], in assay [2], in assay [3], in assay [4], in [5] and in assay [6]. The molecule was classed as inactive in [7], in assay [8] and in assay [9].
As to `CCCCOCCOC(=O)c1ccccc1C(=O)OCCOCCCC`, the molecule was called inactive in assay [1], in [2], in assay [3], in [4], in assay [5] and in [8]. Also, in assay [9], the molecule was classed as inactive.
